The source made the active and inactive calls.
Tests used:
[1] = system: Plasmodium falciparum Sir2 (PF13_0152, Sir2A); assay: pfSir2 binders on small-molecule microarrays, primary screen, biochemical, small-molecule microarray, 635 nm fluorescence (AID 1098); conditions: small-molecule microarray binding, fluorescence 635 nm; higher = more signal;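 also: score merges spot fluorescence intensity with its signal-to-noise ratio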
[2] = small-molecule microarray binders of probe aDKK1, primary screen, biochemical, biotinylated probe, 635/667 nm fluorescence (AID 1099); conditions: higher = more signal;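 also: score merges 667nm spot fluorescence with signal to noise across triplicate slides; reference of the scale not given here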
[3] = small-molecule microarray binders of probe aCHRDL2, primary screen, biochemical, biotinylated probe, 635/667 nm fluorescence (AID 1100); conditions: higher = more signal
[4] = splicing luciferase reporter signal modulators, primary screen, spliceosome inhibition project, cell-based, HEK293, splice +/- reporter (AID 1101); conditions: luminescence, 24 h, higher = more signal, called active from +8 up or from −8 down;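 also: HEK293 cells carrying a splicing-competent luciferase reporter gene; test concentration not given here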
[5] = target: Fibroblast growth factor 10 (Homo sapiens) (UniProt O15520); assay: FGF10 binders on small-molecule microarrays, primary screen, biochemical, small-molecule microarray, 635 nm fluorescence (AID 1102); conditions: FGF10 binding, fluorescence 635 nm, higher = more signal
[6] = system: glycogen synthase kinase-3 (GSK3A per assay name; protocol says GSK3B); assay: GSK3 binders on small-molecule microarrays, primary screen, biochemical, small-molecule microarray, 635 nm fluorescence, GSK3A (AID 1103); conditions: small-molecule microarray binding, fluorescence 635 nm; higher = more signal; also: the record names both GSK3A and GSK3B
[7] = target: Epidermal growth factor receptor (Homo sapiens) (UniProt P00533); assay: EGFR binders on small-molecule microarrays, primary screen, biochemical, small-molecule microarray, 635 nm fluorescence (AID 1104); conditions: EGFR binding, higher = more signal;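 also: score merges 667 nm emission intensity with spot signal to noise over triplicate slides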
[8] = target: Follistatin-related protein 3 (Homo sapiens) (UniProt O95633); assay: FSTL3 binders on small-molecule microarrays, primary screen, biochemical, small-molecule microarray, 635 nm fluorescence (AID 1105); conditions: FSTL3 binding, higher = more signal;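 also: score merges emission near 667 nm and signal to noise per printed spot across three slides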
[9] = target: Dickkopf-related protein 1 (Homo sapiens) (UniProt O94907); assay: DKK1 binders on small-molecule microarrays, primary screen, biochemical, small-molecule microarray, 635 nm fluorescence scan (AID 1106); conditions: DKK1 binding, higher = more signal;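 also: score merges emission near 667 nm with signal to noise over three replicate slides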
[10] = system: Inhibin beta A chain (activin A); assay: INHBA (activin A) binders on microarrays, primary screen, biochemical, small-molecule microarray, 635 nm fluorescence scan (AID 1107); conditions: small-molecule microarray binding, higher = more signal;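 also: mouse activin A protein probed at 4.33 µg/mL on printed slides; score merges bound-protein fluorescence near 667 nm with spot signal-to-noise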

Chain of Dickkopf-related protein 1 (Homo sapiens) (O94907 whole entry, looked up): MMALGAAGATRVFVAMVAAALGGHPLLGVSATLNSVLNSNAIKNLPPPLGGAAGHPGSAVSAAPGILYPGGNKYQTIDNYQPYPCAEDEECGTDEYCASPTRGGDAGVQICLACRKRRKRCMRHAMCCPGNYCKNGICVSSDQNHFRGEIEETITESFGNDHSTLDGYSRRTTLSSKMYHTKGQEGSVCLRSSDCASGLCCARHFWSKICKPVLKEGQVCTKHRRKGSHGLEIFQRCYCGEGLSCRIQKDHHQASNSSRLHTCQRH
Chain of Fibroblast growth factor 10 (Homo sapiens) (O15520 whole entry, looked up): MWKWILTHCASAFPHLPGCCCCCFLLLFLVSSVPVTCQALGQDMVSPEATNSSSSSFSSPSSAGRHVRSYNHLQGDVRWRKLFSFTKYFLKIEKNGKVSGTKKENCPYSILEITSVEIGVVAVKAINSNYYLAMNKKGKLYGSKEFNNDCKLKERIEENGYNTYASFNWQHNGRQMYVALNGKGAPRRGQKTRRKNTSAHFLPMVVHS
Chain of Follistatin-related protein 3 (Homo sapiens) (O95633 whole entry, looked up): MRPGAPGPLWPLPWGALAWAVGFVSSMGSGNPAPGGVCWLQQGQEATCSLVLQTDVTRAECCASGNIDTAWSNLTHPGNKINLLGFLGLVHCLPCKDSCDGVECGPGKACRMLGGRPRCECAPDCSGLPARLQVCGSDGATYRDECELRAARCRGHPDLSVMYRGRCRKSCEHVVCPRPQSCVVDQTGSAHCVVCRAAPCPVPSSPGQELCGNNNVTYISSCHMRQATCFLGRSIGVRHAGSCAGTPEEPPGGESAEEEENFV
Chain of Epidermal growth factor receptor (Homo sapiens) (P00533 whole entry, looked up): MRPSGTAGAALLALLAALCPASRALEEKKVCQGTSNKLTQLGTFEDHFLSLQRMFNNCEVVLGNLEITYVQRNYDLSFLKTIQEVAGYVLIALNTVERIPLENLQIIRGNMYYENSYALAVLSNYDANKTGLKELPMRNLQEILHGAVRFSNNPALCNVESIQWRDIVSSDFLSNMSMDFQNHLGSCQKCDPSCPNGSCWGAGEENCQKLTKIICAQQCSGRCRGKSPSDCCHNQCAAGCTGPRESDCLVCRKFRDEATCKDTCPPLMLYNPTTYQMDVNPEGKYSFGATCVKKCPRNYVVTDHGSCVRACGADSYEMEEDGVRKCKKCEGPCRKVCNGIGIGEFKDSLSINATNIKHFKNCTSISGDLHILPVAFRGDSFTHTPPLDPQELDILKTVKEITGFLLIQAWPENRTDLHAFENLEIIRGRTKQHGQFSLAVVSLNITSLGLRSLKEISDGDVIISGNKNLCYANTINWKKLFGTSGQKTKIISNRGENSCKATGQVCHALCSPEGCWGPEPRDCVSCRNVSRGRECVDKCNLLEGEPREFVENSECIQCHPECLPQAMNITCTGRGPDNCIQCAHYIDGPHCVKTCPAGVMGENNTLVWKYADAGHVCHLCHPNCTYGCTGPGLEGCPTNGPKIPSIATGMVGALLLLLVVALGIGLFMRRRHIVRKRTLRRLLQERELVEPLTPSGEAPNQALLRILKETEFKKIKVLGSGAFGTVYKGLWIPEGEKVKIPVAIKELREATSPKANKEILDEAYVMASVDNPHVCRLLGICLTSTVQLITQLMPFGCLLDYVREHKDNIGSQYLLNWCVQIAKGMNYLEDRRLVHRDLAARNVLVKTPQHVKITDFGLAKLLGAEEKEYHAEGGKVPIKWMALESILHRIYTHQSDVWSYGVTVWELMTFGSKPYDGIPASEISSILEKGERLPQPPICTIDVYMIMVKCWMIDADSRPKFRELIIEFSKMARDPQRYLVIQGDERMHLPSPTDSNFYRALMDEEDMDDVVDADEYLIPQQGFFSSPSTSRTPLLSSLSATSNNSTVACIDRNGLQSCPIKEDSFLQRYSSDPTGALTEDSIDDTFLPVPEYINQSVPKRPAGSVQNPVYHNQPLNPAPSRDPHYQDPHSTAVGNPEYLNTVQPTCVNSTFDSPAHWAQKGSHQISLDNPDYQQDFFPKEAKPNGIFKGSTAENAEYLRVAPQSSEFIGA

Row | Structure (SMILES) | composite z-score [1] | composite z-score [2] | composite z-score [3] | z-score [4] | composite z-score [5] | composite z-score [6] | composite z-score [7] | composite z-score [8] | composite z-score [9] | composite z-score [10]
1 | COC(=O)[C@@]1(Cc2ccc(F)cc2)[C@H]2c3cc(C(=O)N4CCCC4)n(CCN4CNCC4=O)c3C[C@H]2CN1C(=O)c1ccccc1 | 1.51 | 0.845 | 0.82 | 1.64 (inactive) | -0.142 | 1.26 | -0.472 | 0.131 | -1.29 | 0.781
2 | C[C@]1(C(=O)NC2CC2)c2ccccc2C(=O)N(Cc2ccccc2)[C@H]1c1ccc(CO)cc1 | 1.13 | 0.432 | 0.951 | -0.502 (inactive) | -1.01 | -0.84 | -1.12 | -0.761 | -0.594 | -0.0478
3 | CCCC[C@@H]1C[C@H]1[C@@H](NC(=O)c1cccs1)c1ccc(C(F)(F)F)cc1 | 0.0819 | 0.0202 | 0.549 | 0.101 (inactive) | -0.609 | -0.776 | -0.507 | -0.152 | -0.0222 | 1.09
4 | CN(C)CCCNC(=O)[C@@H]1c2ccccc2C(=O)N(Cc2ccccc2Cl)[C@H]1c1ccc(CO)cc1 | -0.405 | 0.0414 | 0.366 | -0.738 (inactive) | -0.497 | 0.333 | -0.493 | -0.89 | 0.0146 | 0.828
5 | C=C(/C(=C/C[C@H](OC(=O)c1ccncc1)c1ccc(CO)o1)c1cc(C(=O)OC)ccc1OC)C(C)C | 0.805 | -0.0125 | -0.0735 | 0.174 (inactive) | 0.909 | 0.851 | 0.0286 | 0.752 | 0.667 | 1.04
6 | COC(=O)[C@@]1(Cc2ccccc2)[C@H]2c3cc(C(=O)N(C)C)n(CCN4CNCC4=O)c3C[C@H]2CN1C(=O)c1ccccc1 | 1.59 | 1.38 | 1.31 | 1.25 (inactive) | -0.243 | -0.604 | -1.71 | -0.618 | -1.59 | 0.433
7 | COCCOC(=O)N1C(=O)[C@@]2(c3cc(C#CC4=CCCCC4)ccc31)[C@H](c1ccc(O)cc1)N1[C@H](c3ccccc3)[C@H](c3ccccc3)OC(=O)[C@H]1[C@@H]2C(=O)N1CCN(c2ncccn2)CC1 | -0.0148 | -0.222 | 0.649 | -0.297 (inactive) | -0.769 | -0.858 | -1.04 | -1.85 | -1.22 | -0.918
8 | NCCCCCNC(=O)[C@@H]1C[C@@H]2C(=O)NCC(=O)N2[C@@H]1c1cccc(OCCO)c1 | 1.06 | 0.237 | 0.0759 | -0.852 (inactive) | 1 | 1.26 | 0.396 | 0.669 | 1.05 | 0.732
9 | CN(C)CCCNC(=O)[C@@]1(C)c2ccccc2C(=O)N(Cc2ccccc2)[C@H]1c1ccc(CO)cc1 | 1.71 | -0.719 | 0.683 | 0.711 (inactive) | -0.476 | -0.35 | -1.48 | -0.456 | 0.0494 | 1
10 | COC(=O)C1=CC(CCCO)=CC(C2CC2)N(C)C=C1C(=O)OC (stereo not given) | 0.948 | -0.302 | 0.41 | -0.519 (inactive) | -0.259 | -0.302 | -0.0025 | 0.481 | -0.673 | 0.576
11 | [N-]=[N+]=NCc1ccccc1[C@H]1OC(c2ccc(OCCCO)cc2)=N[C@@]1(CCS(=O)(=O)c1ccccc1)C(=O)NCC(O)CO (stereo not given in full) | 1.54 | 0.658 | 1.18 | 0.542 (inactive) | 1.32 | 0.752 | -0.0986 | 0.264 | -0.0898 | 0.501
12 | O=C1NC(=O)C2C1C=CC(C(O)CCc1ccccc1)N2Nc1ccc(Cl)cc1Cl (stereo not given) | 0.187 | 1.39 | 1.29 | 1.5 (inactive) | 0.265 | 0.107 | -0.973 | 0.195 | -0.743 | 1.28
13 | C=C(C(=O)CC[C@@H](OC(C)=O)c1ccc(CO)o1)C(C)C | -0.78 | -0.418 | -0.298 | 0.993 (inactive) | 0.826 | 0.482 | -0.289 | 1.39 | 0.536 | 1.41
14 | COC(=O)C(CC#Cc1ccc2c(c1)[C@]1(C(=O)N2)[C@H](c2ccccc2OCCO)N2[C@H](c3ccccc3)[C@H](c3ccccc3)OC(=O)[C@H]2[C@@H]1C(=O)NC[C@H](O)c1ccccc1)C(=O)OC | 1.65 | -0.378 | 0.702 | -0.267 (inactive) | 0.928 | 1.26 | 0.361 | 0.682 | 0.521 | 0.897
15 | CCOC(=O)C1=C[C@@H](c2ccccc2)N(S(=O)(=O)c2ccc(C)cc2)[C@H]1c1ccccc1Cl | 1.9 | 0.379 | -0.229 | 0.328 (inactive) | 1.29 | 1.29 | 0.683 | 1.05 | 0.508 | 0.556
16 | Cc1ccc(S[C@]2(C(=O)O)CC(=O)N(Cc3ccccc3Cl)[C@@H]2c2ccc(CO)cc2I)cc1 | 0.534 | 1.47 | -0.217 | -0.565 (inactive) | -0.054 | 0.202 | 0.0365 | 0.653 | 1.18 | 0.164

Row | Structure (SMILES) | composite z-score [1] | composite z-score [2] | composite z-score [3] | z-score [4] | composite z-score [5] | composite z-score [6] | composite z-score [7] | composite z-score [8] | composite z-score [9] | composite z-score [10]
17 | COCCOC(=O)N1C(=O)[C@@]2(c3cc(C#CCCO)ccc31)[C@H](C(=O)Nc1nc3ccccc3s1)[C@H]1C(=O)O[C@H](c3ccccc3)[C@H](c3ccccc3)N1[C@@H]2c1ccccc1OCCO | 1.42 | 0.331 | 0.411 | 0.0499 (inactive) | 1.12 | 1.08 | 0.561 | 1.11 | 0.452 | 0.923
18 | C=CCN1Cc2ccccc2[C@H]2OC(c3ccc(OCCCO)cc3)=N[C@@]2(CC=C)C1=O | 0.911 | 0.406 | 1.09 | -0.308 (inactive) | 1.4 | 1.28 | 0.901 | 1.42 | 1.67 | 1.39
19 | [N-]=[N+]=NCc1ccccc1[C@H]1OC(c2ccc(OCCCO)cc2)=N[C@@]1(CCS(=O)(=O)c1ccccc1)C(=O)N1CCCCC1 | 1.15 | 1.05 | 1.42 | -0.33 (inactive) | 0.644 | 1.28 | 0.169 | 0.909 | -0.202 | 1.57
20 | COCCOC(=O)N1C(=O)[C@@]2(c3cc(C#CCC(C(=O)OC)C(=O)OC)ccc31)[C@H](C(=O)N1CCc3cc(OC)c(OC)cc3C1)[C@H]1C(=O)O[C@H](c3ccccc3)[C@H](c3ccccc3)N1[C@@H]2c1ccc(OCCO)cc1 | 1.37 | 0.0202 | 0.0313 | 0.382 (inactive) | 1.24 | 1.31 | 0.936 | 1.3 | 0.943 | 0.541
21 | CCOC(=O)C[C@H]1[C@H](OC(=O)c2ccc(C(=O)c3ccccc3)cc2)[C@@H](NC(=O)Cc2ccc(OC)cc2)c2cc(OCCCO)ccc2N1C(=O)c1ccccc1 | -0.186 | 0.0467 | 0.521 | -0.449 (inactive) | 0.281 | -0.0732 | 0.12 | -0.0059 | 0.0251 | 0.643
22 | COCCCNC(=O)[C@]1(CCS(=O)(=O)c2ccccc2)N=C(c2ccc(OCCCO)cc2)O[C@@H]1c1ccccc1CN=[N+]=[N-] | 1.51 | 1.41 | 1.26 | -0.325 (inactive) | 1.54 | 1.32 | 0.233 | 1.2 | -0.0602 | 0.746
23 | O=C1O[C@H](c2ccccc2)[C@H](c2ccccc2)N2[C@H]1[C@@H](C(=O)O)[C@]1(C(=O)Nc3ccc(C#CC4=CCCCC4)cc31)[C@H]2c1ccc(O)cc1 | 1.37 | -0.0007 | 0.0645 | -0.824 (inactive) | 1.06 | 0.908 | 0.23 | 0.844 | 1.11 | 0.855
24 | C=CCOC(=O)[C@H]1[C@@H]2C(=O)O[C@@H](c3ccccc3)[C@@H](c3ccccc3)N2[C@@H](c2ccc(OCCOC(=O)[C@@H]3C[C@@H]4C(=O)N5CCC[C@H]5C(=O)N4[C@@H]3c3ccc(O)cc3)cc2)[C@]12C(=O)Nc1ccc(I)cc12 | 0.637 | -0.102 | 0.357 | 0.431 (inactive) | 0.53 | 0.195 | 0.482 | 0.594 | 1.39 | 0.372
25 | CCCC[C@@H]1C[C@H]1[C@@H](NC(=O)c1ccccc1)c1ccc(C(F)(F)F)cc1 | -0.829 | 0.455 | 0.926 | -0.188 (inactive) | -0.896 | -1.74 | -1.09 | -0.683 | -0.993 | 0.986
26 | COC(=O)[C@@]1(Cc2ccccc2)[C@H]2c3cc(C(=O)N(C)C)n(CCc4ccc(O)c(OC)c4)c3C[C@H]2CN1C(=O)c1ccccc1 | 0.0108 | 1.32 | 0.379 | 0.905 (inactive) | 0.626 | 0.652 | 0.569 | 0.37 | 0.358 | -0.0861
27 | COC(=O)[C@@]1(Cc2ccc(OC)cc2)[C@H]2c3cc(C(=O)N(C)C)n(Cc4ccc(Cl)c(C(F)(F)F)c4)c3C[C@H]2CN1C(=O)c1ccccc1 | 0.546 | 1.45 | 1.49 | 0.524 (inactive) | 0.523 | 0.363 | -0.242 | 0.83 | -1.12 | 0.986
28 | COC(=O)[C@@]1(Cc2ccc(F)cc2)[C@H]2c3cc(C(=O)N(C)C)n(Cc4cc(F)cc5c4OCOC5)c3C[C@H]2CN1C(=O)c1ccccc1 | 0.743 | 1.25 | 1.25 | -1.26 (inactive) | 0.87 | 0.427 | 0.105 | 0.913 | -0.171 | 0.677
29 | O=C(NCCCCCNC(=O)/C(Cc1ccccc1)=N/O)OCc1ccccc1 | -0.263 | -0.314 | -0.603 | -1.54 (inactive) | 0.0434 | -0.201 | 0.445 | 0.206 | 0.229 | -0.182
30 | COc1ccc(-c2cc3c(c(CCc4ccccc4)n2)[Si](C(C)C)(C(C)C)OC3)cn1 | -0.311 | -0.128 | -0.185 | -0.0496 (inactive) | -0.121 | -0.926 | 0.168 | 0.282 | 0.0275 | 0.529
31 | CC(CO)N1C(=O)[C@@H]2[C@H]3C(=O)OCC=C[C@H]3OC23C=CCN(Cc2ccccc2)C(=O)[C@@H]13 (stereo not given in full) | 0.978 | -0.321 | 0.247 | -1.11 (inactive) | -0.49 | -1.23 | -1.18 | -0.578 | -0.567 | 0.056
32 | O=C1O[C@@H](c2ccccc2)[C@@H](c2ccccc2)N2[C@@H](c3ccccc3OCCO)[C@]3(C(=O)Nc4ccc(C#CCCO)cc43)[C@@H](C(=O)N3CCCCCCC3)[C@H]12 | 2.19 | 3.2 | 1.87 | -1.32 (inactive) | 1.71 | 1.45 | 2.05 | 1.78 | 2.69 | 2.05
